Source: PubChem BioAssay
An excerpt weighted towards active compounds, which were near 3.9% of everything screened.
BoNT-F LC inh – BoNT F light chain protease inhibition; Multiplex microsphere protease cleavage assay, flow cytometry; inhibition, % at 10 µM; hit rate 0.22% among 360,000; in the data active means inhibition above about 35%, passing the limit was not always enough; inconclusive means no clear call, values can overlap the other calls
Anthrax LF inh2 – blocks Bacillus anthracis lethal factor protease; P15917; multiplex microsphere protease cleavage assay, LF; inhibition, % at 10 µM; hit rate 0.12% among 360,000
Target sequence (P15917 whole entry, looked up): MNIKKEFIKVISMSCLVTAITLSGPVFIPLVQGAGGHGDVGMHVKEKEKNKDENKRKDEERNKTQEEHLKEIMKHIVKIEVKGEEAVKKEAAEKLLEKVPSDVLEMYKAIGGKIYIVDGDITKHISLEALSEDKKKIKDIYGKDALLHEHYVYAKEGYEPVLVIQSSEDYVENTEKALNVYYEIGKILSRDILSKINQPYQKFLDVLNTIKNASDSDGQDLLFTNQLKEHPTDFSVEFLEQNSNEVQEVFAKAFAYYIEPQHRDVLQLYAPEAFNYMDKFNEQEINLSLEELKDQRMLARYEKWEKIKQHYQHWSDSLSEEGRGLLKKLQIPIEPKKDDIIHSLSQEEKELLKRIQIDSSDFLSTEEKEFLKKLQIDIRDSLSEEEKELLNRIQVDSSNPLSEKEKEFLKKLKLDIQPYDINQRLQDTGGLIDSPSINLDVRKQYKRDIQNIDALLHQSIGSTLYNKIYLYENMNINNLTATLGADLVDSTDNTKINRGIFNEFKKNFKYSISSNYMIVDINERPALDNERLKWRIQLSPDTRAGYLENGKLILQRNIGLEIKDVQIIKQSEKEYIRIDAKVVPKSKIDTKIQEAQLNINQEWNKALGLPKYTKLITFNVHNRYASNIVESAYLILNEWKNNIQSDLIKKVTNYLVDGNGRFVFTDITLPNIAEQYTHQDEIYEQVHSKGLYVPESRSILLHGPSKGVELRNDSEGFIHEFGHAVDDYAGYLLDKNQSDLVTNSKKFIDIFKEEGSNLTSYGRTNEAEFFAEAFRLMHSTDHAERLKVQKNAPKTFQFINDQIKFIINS
BoNT A protease – blocks Botulinum neurotoxin A light chain protease; multiplex microsphere protease substrate cleavage, flow cytometry; inhibition, % at 10 µM; hit rate 0.17% among 360,000; AID 588499
Bead autofluor – compound fluorescence in toxin protease inhibitor counterscreen; compound autofluorescence counterscreen, microsphere flow cytometry; active compounds read high; fluorescence intensity (concentration not given with the values); hit rate 3.1% among 360,000; in the data active means fluorescence intensity above about 16000; inconclusive means no clear call, values can overlap the other calls
CCHFV vOTU inh – blocks the CCHF virus ovarian tumor domain protease; CCHFV vOTU protease, Pep-AMC fluorescence; inhibition, % at 11.5 µM; hit rate 0.55% among 370,000; in the data active means inhibition above about 30%
SARS 3CLpro inh – SARS-CoV 3CLpro protease inhibition; recombinant SARS-CoV 3CLpro, quenched FRET peptide cleavage; P0C6X7; inhibition, % at 6 µM; hit rate 0.14% among 290,000; AID 1706; in the data active means inhibition above about 12%
Large screens that a line does not name were inactive. Unless noted, no stated cut-off is given here; in the data, active means inhibition above about 30%; inconclusive means no clear call, values can overlap the other calls; inactive means below that.

CCOC(=O)C1=C(C)NC2=C(C(=O)CC(C)(C)C2)C1c1cccc(C)n1 (stereo not drawn)	Bead autofluor 20812
CCOc1ccccc1C1CC(=O)Nc2cc3c(cc21)OCCO3 (stereo not drawn)	Bead autofluor 16905
CCOC1=C2[C@@H](CN(S(=O)(=O)c3ccc(C)cc3)[C@H]2c2ccccc2)[C@H]2C(=O)N(c3ccccc3)C(=O)[C@H]2C1	none (no result: SARS 3CLpro inh)
O=C1c2ccccc2[C@@H]2C[C@@H](O)[C@H](Nc3cccc(Cl)n3)CCN12	none (no result: SARS 3CLpro inh)
C[C@@H]1COc2cc(Br)ccc2S(=O)(=O)N1Cc1cn(CCC2OCCCO2)nn1	none (no result: BoNT-F LC inh, Anthrax LF inh2, BoNT A protease, Bead autofluor, SARS 3CLpro inh)
O=C(Nc1ccc2c(c1)OCO2)N1CCN(c2ccccc2Cl)CC1	none
CCn1cc(C(=O)c2cccs2)c2ccccc21	Bead autofluor 16945
O=C(O)CCCNC(=O)CCn1nnc2ccccc2c1=O	none
CCc1nnc(NC(=O)CSc2nnc3ncccn23)s1	BoNT A protease inconclusive, Bead autofluor 20884 (no result: CCHFV vOTU inh)
COc1cc(-n2c(C)nc3cc(C(=O)N4CC(C)CC(C)C4)ccc32)cc(OC)c1OC (stereo not drawn)	none (no result: BoNT-F LC inh, Anthrax LF inh2, BoNT A protease, Bead autofluor, SARS 3CLpro inh)
C#CC1(O)C2C=C(OC)C(=O)C1C(c1ccccc1)C2C (stereo not drawn)	none (no result: BoNT-F LC inh, Anthrax LF inh2, BoNT A protease, Bead autofluor, SARS 3CLpro inh)
COc1ccc(OC(=O)c2ccc(OC)c(S(=O)(=O)N3CCOCC3)c2)cc1	none
Cc1cc(C)c(S(=O)(=O)N2CCN(C(=O)c3cc(=O)[nH]c4ccccc34)CC2)c(C)c1	none (no result: SARS 3CLpro inh)
O=C(OCCOc1cccc(Cl)c1)c1cc(S(=O)(=O)N2CCCCC2)ccc1N1CCOCC1	Bead autofluor inconclusive (no result: SARS 3CLpro inh)
O=C(NCCN1CCOCC1)c1noc2c1CCc1ccccc1-2	Bead autofluor 23180
C/C=C(\C)CN1CCN(c2ccccc2F)CC1	Bead autofluor 23234
O=C(Nc1ccc(Cl)c([N+](=O)[O-])c1)c1ccc(NCCCN2CCOCC2)c([N+](=O)[O-])c1	Bead autofluor 23261
COc1ccc(C2=NOC(C(=O)NCc3ccccc3)C2)cc1 (stereo not drawn)	none (no result: CCHFV vOTU inh)
CCOc1ccc(C(=S)NC2CCCCC2)cc1	BoNT A protease inconclusive, Bead autofluor 20072
CCCCC(=O)Nc1ccc(NC(=O)c2ccc3c(c2)OCO3)cc1OC	Bead autofluor 22707
COc1ccc(-n2c(=S)[nH]c3cc(C(=O)NCc4ccco4)ccc3c2=O)cc1OC	BoNT-F LC inh inconclusive
c1ccc(OCc2nc(-c3cccs3)no2)cc1	Bead autofluor 19681
O=C1N/C(=C\c2ccc(O)cc2)C(=O)c2ccccc21	Bead autofluor 19019 (no result: CCHFV vOTU inh)
Cc1occc1-c1nnc(SCC(=O)c2ccc(Cl)cc2)n1C	none
O=C(NCCN1CCOCC1)c1cc(-c2ccco2)on1	Bead autofluor 17211
CCOC(=O)N1CCC(Nc2c(Nc3cccc(CC)c3)c(=O)c2=O)CC1	Bead autofluor 18932
Cc1[nH]c(C)c(S(=O)(=O)N2CCCCC2C)c1C(=O)N1CCCC1 (stereo not drawn)	none
CN1CCN(Cc2c(C#N)c3ccccc3n2C)CC1	BoNT A protease inconclusive, Bead autofluor 19926
C=CCn1c(C)cc(C)c(C#N)c1=O	Bead autofluor 22789
COc1ccc(C(=O)C2(C(=O)Nc3cc(C)cc(C)c3)CC(c3ccccc3C(F)(F)F)=NO2)cc1 (stereo not drawn)	none (no result: BoNT-F LC inh, Anthrax LF inh2, BoNT A protease, Bead autofluor, SARS 3CLpro inh)
CC1Oc2ccccc2N(CC(=O)c2cccc(Cl)c2)C1=O (stereo not drawn)	Bead autofluor 19669
CCCCNC(=O)c1ccc(N2CCOCC2)c(NS(=O)(=O)c2ccc(OC)cc2)c1	Bead autofluor 20173
Cc1c2cnn(CC(=O)NCCCN3CCCCC3C)c(=O)c2c(C)n1Cc1ccccc1 (stereo not drawn)	Bead autofluor 18388
Cc1ccc(S(=O)(=O)N2C(=O)CCC2C(=O)N2CCCCC2)cc1 (stereo not drawn)	BoNT-F LC inh inconclusive
O=C(CCNS(=O)(=O)c1cccc2nsnc12)N1CC(=O)N(CCc2ccccc2)C(=O)C1	BoNT A protease inconclusive, Bead autofluor 21566
O=C(CSc1nc2ccccc2c(=O)n1CC1CCCO1)NCc1ccccc1 (stereo not drawn)	none
CC1Cc2ccccc2N1C(=O)CN1C(=O)COc2ccccc21 (stereo not drawn)	none
Clc1cccc(Cl)c1CSc1cc2c(nn1)-c1ccccc1CC2	Bead autofluor 22710
COc1ccccc1N1CCN(C(=O)CSc2nc(N)cc(=O)[nH]2)CC1	none
CCOc1ncccc1C(=O)OC(C)C(=O)NC(=O)NC1CCCCC1 (stereo not drawn)	none
O=C(NCc1ccccc1)NC(=O)c1ccncc1	Bead autofluor 20362
